# From the supplement of paper PMC10037445
# The full ranking holds about 2,900 compounds; the median of “NF-kB SEAP reporter activity, fold change vs agonist alone” is about 0.99, and the highest 2% start at about 2.6. For the sample, the highest values were picked, then their nearest neighbours and some compounds at random.
# Columns and labels:
# [1] = tested on: RAW-Dual; test: NF-kB SEAP reporter activity, fold change vs agonist alone; higher = enhanced NF-kB activity
# Method in brief: (§1)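 Reporter activity is given as fold change relative to agonist-alone wells. To measure it, 50 nL of library stock was pin-tooled onto RAW-Dual macrophages (50,000 cells/well, DMEM, 384-well plates), a PRR agonist followed 1 h later, and cells stayed at 37 °C, 5% CO2. Twenty hours on, supernatant was assayed for IRF (QuantiLuc luminescence) and NF-κB (QuantiBlue, 620 nm absorbance), and wells under 70% of agonist-control IncuCyte confluency in both mask sets were marked cytotoxic.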
# [2] = tested on: RAW-Dual; test: NF-kB SEAP reporter activity, fold change vs agonist alone; cytotoxicity flag (confluency mask): cytotoxic (confluency <70% of control); library stock concentration (final ~1000-fold dilution): 10 mM; higher = enhanced NF-kB activity
# Method in brief: as §1
# [3] = tested on: RAW-Dual; test: NF-kB SEAP reporter activity, fold change vs agonist alone; cytotoxicity flag (confluency mask): not cytotoxic; library stock concentration (final ~1000-fold dilution): 10 mM; higher = enhanced NF-kB activity
# Method in brief: as §1
# [4] = tested on: RAW-Dual; test: NF-kB SEAP reporter activity, fold change vs agonist alone; cytotoxicity flag (confluency mask): not cytotoxic; library stock concentration (final ~1000-fold dilution): .1 mM; higher = enhanced NF-kB activity
# Method in brief: as §1
# [5] = library stock concentration (final ~1000-fold dilution): 10 mM, cytotoxicity flag (confluency mask): cytotoxic (confluency <70% of control), agonist: Imiquimod (TLR7) […]
# [6] = library stock concentration (final ~1000-fold dilution): 10 mM, cytotoxicity flag (confluency mask): cytotoxic (confluency <70% of control), agonist: MPLA (TLR4) […]
# [7] = agonist: ODN 1826 (TLR9) 0.5 ug/mL
# [8] = agonist: Pam2CSK4 (TLR2/6) 0.1 ug/mL
# [9] = agonist: Pam3CSK4 (TLR2/1) 0.1 ug/mL
# [10] = library stock concentration (final ~1000-fold dilution): 10 mM, cytotoxicity flag (confluency mask): not cytotoxic, agonist: Imiquimod (TLR7) […]
# [11] = library stock concentration (final ~1000-fold dilution): 10 mM, cytotoxicity flag (confluency mask): not cytotoxic, agonist: MPLA (TLR4) […]
compound,measurement,setting,value
COc1ccc(CC2NCC(O)C2OC(C)=O)cc1 (stereo not drawn),NF-kB SEAP reporter activity,[1]; [5],0.133
same,NF-kB SEAP reporter activity,[1]; [6],0.231
same,NF-kB SEAP reporter activity,[2]; agonist: LPS (TLR4) 0.1 ug/mL,0.216
same,NF-kB SEAP reporter activity,[2]; [7],0.171
same,NF-kB SEAP reporter activity,[2]; [8],0.0635
same,NF-kB SEAP reporter activity,[2]; [9],0.145
Cc1sc2c(c1C)C(c1ccc(Cl)cc1)=NC(CC(=O)OC(C)(C)C)c1nnc(C)n1-2 (stereo not drawn),NF-kB SEAP reporter activity,[1]; [5],2.49
same,NF-kB SEAP reporter activity,[1]; [6],2.26
same,NF-kB SEAP reporter activity,[2]; agonist: LPS (TLR4) 0.1 ug/mL,2.05
same,NF-kB SEAP reporter activity,[2]; [7],1.9
same,NF-kB SEAP reporter activity,[2]; [8],0.784
same,NF-kB SEAP reporter activity,[2]; [9],1.19
Cc1sc2c(c1C)C(c1ccc(Cl)cc1)=NC(CC(N)=O)c1nnc(C)n1-2 (stereo not drawn),NF-kB SEAP reporter activity,[1]; [10],1.43
same,NF-kB SEAP reporter activity,[1]; [11],2.38
same,NF-kB SEAP reporter activity,[3]; agonist: LPS (TLR4) 0.1 ug/mL,2.51
same,NF-kB SEAP reporter activity,[3]; [7],1.97
same,NF-kB SEAP reporter activity,[3]; [8],0.734
same,NF-kB SEAP reporter activity,[3]; [9],1.69
O.O=C1C=CCC2C3CCCN4CCCC(CN12)C34 (stereo not drawn),NF-kB SEAP reporter activity,[1]; [10],0.531
same,NF-kB SEAP reporter activity,[1]; [11],0.792
same,NF-kB SEAP reporter activity,[3]; agonist: LPS (TLR4) 0.1 ug/mL,1.41
same,NF-kB SEAP reporter activity,[3]; [7],0.558
same,NF-kB SEAP reporter activity,[3]; [8],0.957
same,NF-kB SEAP reporter activity,[3]; [9],1.11
O=C(CBr)N1CC([N+](=O)[O-])([N+](=O)[O-])C1,NF-kB SEAP reporter activity,[1]; [5],0.542
same,NF-kB SEAP reporter activity,[1]; [6],0.295
same,NF-kB SEAP reporter activity,[2]; agonist: LPS (TLR4) 0.1 ug/mL,0.335
same,NF-kB SEAP reporter activity,[2]; [7],0.252
same,NF-kB SEAP reporter activity,[2]; [8],0.0912
same,NF-kB SEAP reporter activity,[2]; [9],0.189
Cc1c(C(C)C2NCC(C)CC2O)ccc2c1CC1C2CC=C2CC(O)CCC21C (stereo not drawn),NF-kB SEAP reporter activity,[1]; [10],0.945
same,NF-kB SEAP reporter activity,[1]; [11],1.15
same,NF-kB SEAP reporter activity,[3]; agonist: LPS (TLR4) 0.1 ug/mL,1.1
same,NF-kB SEAP reporter activity,[3]; [7],1.02
same,NF-kB SEAP reporter activity,[3]; [8],0.866
same,NF-kB SEAP reporter activity,[3]; [9],1.03
CC1=CC2Cc3[nH]c(=O)ccc3C3(C1)NCCCC23 (stereo not drawn),NF-kB SEAP reporter activity,[1]; [10],0.933
same,NF-kB SEAP reporter activity,[1]; [11],1.03
same,NF-kB SEAP reporter activity,[3]; agonist: LPS (TLR4) 0.1 ug/mL,1.12
same,NF-kB SEAP reporter activity,[3]; [7],0.952
same,NF-kB SEAP reporter activity,[3]; [8],1.11
same,NF-kB SEAP reporter activity,[3]; [9],1.22
Cc1sc2c(c1C)C(c1ccc(Cl)cc1)=NC(CC(=O)Nc1ccc(O)cc1)c1nnc(C)n1-2 (stereo not drawn),NF-kB SEAP reporter activity,[1]; [10],1.49
same,NF-kB SEAP reporter activity,[1]; [11],2.56
same,NF-kB SEAP reporter activity,[3]; agonist: LPS (TLR4) 0.1 ug/mL,3.19
same,NF-kB SEAP reporter activity,[3]; [7],2.24
same,NF-kB SEAP reporter activity,[3]; [8],0.856
same,NF-kB SEAP reporter activity,[3]; [9],1.74
CCNC(=O)CC1N=C(c2ccc(Cl)cc2)c2cc(OC)ccc2-n2c(C)nnc21 (stereo not drawn),NF-kB SEAP reporter activity,[1]; [10],1.41
same,NF-kB SEAP reporter activity,[1]; [11],2.47
same,NF-kB SEAP reporter activity,[3]; agonist: LPS (TLR4) 0.1 ug/mL,2.57
same,NF-kB SEAP reporter activity,[3]; [7],1.9
same,NF-kB SEAP reporter activity,[3]; [8],0.886
same,NF-kB SEAP reporter activity,[3]; [9],1.43
COc1ccc2c(c[n+](C)c3c4cc5c(cc4ccc23)OCO5)c1OC.Cl,NF-kB SEAP reporter activity,[1]; [10],0.228
same,NF-kB SEAP reporter activity,[1]; [11],0.224
same,NF-kB SEAP reporter activity,[3]; agonist: LPS (TLR4) 0.1 ug/mL,0.278
same,NF-kB SEAP reporter activity,[3]; [7],0.195
same,NF-kB SEAP reporter activity,[3]; [8],0.15
same,NF-kB SEAP reporter activity,[3]; [9],0.163
O=c1[nH]c2ccccc2n1C1CCN(Cc2ccc(-c3nc4cc5nc[nH]c5cc4nc3-c3ccccc3)cc2)CC1,NF-kB SEAP reporter activity,[1]; [10],0.45
same,NF-kB SEAP reporter activity,[1]; [11],1.05
same,NF-kB SEAP reporter activity,[3]; agonist: LPS (TLR4) 0.1 ug/mL,1.2
same,NF-kB SEAP reporter activity,[3]; [7],0.187
same,NF-kB SEAP reporter activity,[3]; [8],0.317
same,NF-kB SEAP reporter activity,[3]; [9],0.427
Br.COc1ccc2c(c1)C13CCCCC1C(C2)N(C)CC3.O (stereo not drawn),NF-kB SEAP reporter activity,[1]; [11],0.902
same,NF-kB SEAP reporter activity,[3]; agonist: LPS (TLR4) 0.1 ug/mL,0.802
same,NF-kB SEAP reporter activity,[3]; [7],0.615
same,NF-kB SEAP reporter activity,[3]; [8],0.806
same,NF-kB SEAP reporter activity,[3]; [9],0.824
Br.CN1C2CC(OC(=O)C(CO)c3ccccc3)CC1C1OC12.O.O.O (stereo not drawn),NF-kB SEAP reporter activity,[1]; [10],0.88
same,NF-kB SEAP reporter activity,[1]; [11],1.09
same,NF-kB SEAP reporter activity,[3]; agonist: LPS (TLR4) 0.1 ug/mL,0.989
same,NF-kB SEAP reporter activity,[3]; [7],0.789
same,NF-kB SEAP reporter activity,[3]; [8],1.04
same,NF-kB SEAP reporter activity,[3]; [9],1.12
Cc1cccc(-c2ccnc3c(C(N)=O)cnn23)c1,NF-kB SEAP reporter activity,"[1]; library stock concentration (final ~1000-fold dilution): .1 mM, cytotoxicity flag (confluency mask): not cytotoxic, agonist: Imiquimod (TLR7) […]",0.791
same,NF-kB SEAP reporter activity,"[1]; library stock concentration (final ~1000-fold dilution): .1 mM, cytotoxicity flag (confluency mask): not cytotoxic, agonist: MPLA (TLR4) […]",1.15
same,NF-kB SEAP reporter activity,[4]; agonist: LPS (TLR4) 0.1 ug/mL,1.21
same,NF-kB SEAP reporter activity,[4]; [7],1.28
same,NF-kB SEAP reporter activity,[4]; [8],1.25
same,NF-kB SEAP reporter activity,[4]; [9],1.13
